Measured values published in PubChem BioAssay.
Where “and” joins values, the source holds several entries; their conditions need not be identical. Equal entries are not always repeated. Inconclusive results are not listed. Calls of active or inactive are those of the source.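 The calls were made as follows, unless noted: active = z-score of at least 1.8 in each of two replicates, scored against plate mean and spread of sample wells; inactive = the rest.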

Key:
[1] = tested on: Neuropilin-2 / VEGF-C interaction (human); assay: small molecules blocking Neuropilin-2/VEGF-C interaction – biochemical, microplate binding format, z-score (AID 743281; call rule not given here); settings: microplate NRP2/VEGF-C binding assay; stronger effect = lower value
[2] = galactose survival enhancers in mitochondrial complex I cybrids – cell-based, galactose medium, ATP luminescence, primary screen (AID 1645843); settings: complex I mutant cybrid cells, 72 h, stronger effect = higher value;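 also: positive z means more ATP and so rescue of galactose-driven cybrid death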
[3] = viability loss in pontine glioma line – cell-based, JHH-DIPG-1, MIPE4.0, CellTiter-Glo, qHTS, dose response (AID 1347062; cut-off not given, nearly all actives have AC50 up to about 27 µM); settings: JHH-DIPG-1 viability, CellTiter-Glo ATP luminescence
[4] = viability loss in pontine glioma line – cell-based, SU-DIPG-IV, MIPE4.0, CellTiter-Glo, qHTS, dose response (AID 1347063; cut-off not given, nearly all actives have AC50 up to about 30 µM;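 also: compound exposure lasted 48 hours before the viability readout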); settings: CellTiter-Glo ATP luminescence
[5] = growth inhibition of DIPG cells – cell-based, MIPE4.0 library, CellTiter-Glo luminescence, qHTS (AID 1347066; cut-off not given, nearly all actives have AC50 up to about 30 µM;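 also: cells exposed to compound for 48 hours before readout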); settings: SU-DIPG-VI viability, CellTiter-Glo ATP luminescence
[6] = JHH-DIPG-1 glioma cell viability, MIPE5.0 library, CellTiter-Glo luminescence, qHTS (AID 1347067; cut-off not given, nearly all actives have AC50 up to about 26 µM;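 also: cells exposed to compound for 48 hours before readout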); settings: JHH-DIPG-1 glioma viability, CellTiter-Glo ATP luminescence
[7] = growth inhibition of DIPG cells – cell-based, MIPE5.0 library, qHTS (AID 1347068; cut-off not given, nearly all actives have IC50 up to about 30 µM); settings: SU-DIPG-XXV viability
[8] = viability loss in pontine glioma line – cell-based, SU-DIPG-XIII, MIPE5.0, CellTiter-Glo, qHTS, dose response (AID 1347064; cut-off not given, nearly all actives have AC50 up to about 23 µM); settings: CellTiter-Glo ATP luminescence
[9] = viability loss in pontine glioma line – cell-based, SU-DIPG-XXV, MIPE5.0, CellTiter-Glo, qHTS, dose response (AID 1347065; cut-off not given, nearly all actives have AC50 up to about 26 µM;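 also: cells exposed to compound for 48 hours before ATP readout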); settings: CellTiter-Glo ATP luminescence
[10] = target: NAD(+) hydrolase SARM1 (Homo sapiens) (UniProt Q6SZW1); assay: blocking NAD cleavage by SARM1 SAM-TIR – cell lysate, NAD-Glo luminescence (AID 1508614;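 active = compound whose remaining NAD level is above about 45 nM, limit read from the data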;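 also: higher remaining NAD means stronger inhibition of SARM1 NADase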); settings: SAM-TIR HEK293T lysate NADase, at 1 µM, stronger effect = higher value
[11] = target: Mitogen-activated protein kinase 7 (Homo sapiens) (UniProt Q13164); assay: Gal4-ERK5 driven luciferase induction – cell-based, HTS, primary screen (AID 1508626;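 active = luciferase signal above three times the same-plate solvent-only control wells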;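 also: luciferase driven by Gal4-ERK5 fusion binding five Gal4 sites before minimal TATA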); settings: HeLa Gal4-ERK5 transactivation, 18 h, at 5 µM, stronger effect = higher value
[12] = viability loss in pontine glioma line – cell-based, SU-DIPG-XVII, MIPE5.0, CellTiter-Glo, qHTS, dose response (AID 1347060; cut-off not given, nearly all actives have AC50 up to about 26 µM;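 as to AC50: cells exposed to compound for 48 hours before viability readout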); settings: CellTiter-Glo ATP luminescence
[13] = viability loss in pontine glioma line – cell-based, SU-DIPG-XIII, MIPE4.0, CellTiter-Glo, qHTS, dose response (AID 1347061; cut-off not given, nearly all actives have AC50 up to about 37 µM;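 also: cells exposed to compound for 48 hours before readout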); settings: CellTiter-Glo ATP luminescence
[14] = compounds altering circadian rhythm period length – cell-based, LOPAC library, luminescence reporter (AID 2774; call rule not given here;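 also: values are relative to mean of DMSO wells on each plate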); settings: circadian reporter cells, at 7 µM, actives lie on both sides
[15] = tested on: Hepatitis C virus NS3 helicase; assay: blockers of NS3h binding to ssDNA – biochemical, fluorescence polarization, LOPAC1280 library, primary screen (AID 687035; in the data active = inhibition above about 37%); settings: Purified HCV NS3 helicase, Cy5-dT15 ssDNA binding fluorescence polarization; stronger effect = higher value; concentration not given here
[16] = compounds altering Cy5-DNA-NS3h complex signal – biochemical, LOPAC1280, artefact control for HCV NS3 helicase inhibitor project (AID 687037; call rule not given here); settings: Cy5-DNA-NS3h complex fluorescence interference counterscreen
[17] = blockers of cellular phospholipid synthesis – cell-based, LOPAC library, screen 4, primary screen (AID 1347384; call rule not given here); settings: animal cells, phospholipid biosynthesis inhibition screen; at 10 µM
[18] = compounds altering HSF1 focus formation in cells – imaging, Selleck Cancer Library (AID 1347162; in the data active = plate-normalised HSF1 focus index below about 0.46); settings: human cells, HSF1 nuclear foci imaging, at 10 µM; SSMD: measured here: HSF1 foci SSMD mean; cell count: measured here: cell number; plate-normalised HSF1 focus index: stronger effect = lower value

Sequence of NAD(+) hydrolase SARM1 (Homo sapiens) (Q6SZW1 whole entry, looked up, the tested form may be a part): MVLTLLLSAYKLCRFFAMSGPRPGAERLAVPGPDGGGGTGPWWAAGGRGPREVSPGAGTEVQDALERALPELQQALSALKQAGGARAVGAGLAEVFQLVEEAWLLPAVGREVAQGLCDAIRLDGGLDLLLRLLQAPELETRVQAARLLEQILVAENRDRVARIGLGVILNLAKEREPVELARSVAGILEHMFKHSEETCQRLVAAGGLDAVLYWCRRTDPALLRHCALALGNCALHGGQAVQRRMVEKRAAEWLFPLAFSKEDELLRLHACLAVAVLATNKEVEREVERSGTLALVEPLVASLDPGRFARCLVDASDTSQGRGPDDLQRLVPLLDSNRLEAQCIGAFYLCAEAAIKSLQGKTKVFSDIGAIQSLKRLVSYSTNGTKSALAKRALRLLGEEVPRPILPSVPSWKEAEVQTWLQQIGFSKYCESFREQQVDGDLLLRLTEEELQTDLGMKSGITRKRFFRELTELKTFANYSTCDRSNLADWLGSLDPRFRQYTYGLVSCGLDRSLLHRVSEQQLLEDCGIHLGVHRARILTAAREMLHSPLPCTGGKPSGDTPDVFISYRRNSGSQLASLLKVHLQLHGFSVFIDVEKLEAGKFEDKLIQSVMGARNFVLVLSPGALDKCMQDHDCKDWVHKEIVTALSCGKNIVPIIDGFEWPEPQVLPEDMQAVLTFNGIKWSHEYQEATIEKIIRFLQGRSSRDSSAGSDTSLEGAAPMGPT
Sequence of Mitogen-activated protein kinase 7 (Homo sapiens) (Q13164 whole entry, looked up, the tested form may be a part): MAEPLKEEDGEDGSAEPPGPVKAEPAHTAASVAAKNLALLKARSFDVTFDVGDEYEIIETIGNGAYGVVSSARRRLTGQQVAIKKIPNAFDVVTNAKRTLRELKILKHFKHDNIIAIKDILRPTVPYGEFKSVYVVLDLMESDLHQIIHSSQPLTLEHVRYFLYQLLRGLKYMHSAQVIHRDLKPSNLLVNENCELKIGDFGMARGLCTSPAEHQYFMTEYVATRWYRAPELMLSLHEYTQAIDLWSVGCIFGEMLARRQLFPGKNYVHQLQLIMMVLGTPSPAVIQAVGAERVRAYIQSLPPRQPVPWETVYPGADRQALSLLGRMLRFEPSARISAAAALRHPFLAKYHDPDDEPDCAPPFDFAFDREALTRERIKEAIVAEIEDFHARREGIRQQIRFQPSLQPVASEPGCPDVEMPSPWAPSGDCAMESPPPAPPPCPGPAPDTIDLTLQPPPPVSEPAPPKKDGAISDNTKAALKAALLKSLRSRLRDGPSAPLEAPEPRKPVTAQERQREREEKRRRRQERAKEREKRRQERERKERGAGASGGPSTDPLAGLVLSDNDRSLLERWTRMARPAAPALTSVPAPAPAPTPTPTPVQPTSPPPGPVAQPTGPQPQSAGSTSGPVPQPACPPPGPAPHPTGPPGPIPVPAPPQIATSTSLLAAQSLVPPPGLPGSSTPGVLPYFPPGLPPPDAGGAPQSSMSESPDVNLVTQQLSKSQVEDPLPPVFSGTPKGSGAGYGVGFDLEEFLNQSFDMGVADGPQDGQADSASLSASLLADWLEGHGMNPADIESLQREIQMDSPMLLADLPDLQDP

In the case of `C[C@H]1[C@@H](OC(=O)CCC(=O)O)O[C@@H]2OC3(C)CC[C@H]4[C@H](C)CC[C@@H]1[C@@]24OO3`, the z-score [1] is reported as -0.982 (inactive) and the z-score [2] is reported as -2.11 (inactive).

For `O=C1C(c2c(O)[nH]c3ccccc23)=Nc2ccccc21`, the outcome [1] was “inactive”, the outcome [3] was “inactive” and the AC50 [4] was 13200 nM (active). For the same compound, the outcome [5] was “inactive”, the outcome [6] was “inactive” and the outcome [7] was “inactive”. The z-score [2] was -0.25 (inactive).

In the case of `CCOC(=O)[C@@H](CCc1ccccc1)N[C@@H](C)C(=O)N1CCC[C@H]1C(=O)O`, the z-score [2] is reported as 0.835 (inactive).

With `CCOC(=O)CCC(=O)OC1C(OC2C(C)C(OC3CC(C)(OC)C(O)C(C)O3)C(C)C(=O)OC(CC)C(C)(O)C(O)C(C)C(=O)C(C)CC2(C)O)OC(C)CC1N(C)C` (stereo not given) the z-score [2] was 0.77 (inactive).

In the case of `CC1CC2C3CCC4=CC(=O)C=CC4(C)C3(F)C(O)CC2(C)C1(O)C(=O)CO` (stereo not given), the z-score [2] is reported as 1.66 (inactive).

For `CC(=O)C1(O)CCC2C3CC(C)C4=CC(=O)C=CC4(C)C3(F)C(O)CC21C` (stereo not given), the z-score [2] was -0.02 (inactive).

For `CC1CNc2c(cccc2S(=O)(=O)N[C@@H](CCCN=C(N)N)C(=O)N2CC[C@@H](C)C[C@@H]2C(=O)O)C1` (stereo not given in full), the z-score [1] was -1.46 (inactive), the outcome [8] was “inactive” and the outcome [9] was “inactive”. The outcome [5] was “inactive”, the outcome [6] was “inactive” and the outcome [7] was “inactive”. The z-score [2] was 0.59 (inactive).

With `O=C1c2c(O)cc(O)cc2O[C@H](c2ccc(O)c(O)c2)[C@H]1O` the z-score [1] was -0.839 (inactive), the outcome [3] was “inactive” and the outcome [9] was “inactive”. The outcome [5] was “inactive”, the outcome [6] was “inactive” and the outcome [7] was “inactive”.

With `CN1[C@@H]2CC[C@H]1CC(OC(=O)C(CO)c1ccccc1)C2` (stereo not given in full) the remaining NAD [10] was 10 nM (inactive), the luciferase signal [11] was 44 AU (inactive) and the z-score [2] was 0.56 (inactive) and 0.265 (inactive).

With `Nc1ccn([C@@H]2CS[C@H](CO)O2)c(=O)n1` the z-score [1] was 0.62 (inactive), the outcome [12] was “inactive” and the outcome [8] was “inactive”. The outcome [9] was “inactive”, the outcome [6] was “inactive” and the outcome [7] was “inactive”. For the same compound, the remaining NAD [10] was 10 nM (inactive) and the z-score [2] was 1.21 (inactive).

With `COc1ccnc(CS(=O)c2nc3cc(OC(F)F)ccc3[nH]2)c1OC` (stereo not given) the z-score [1] was 0.437 (inactive) and the z-score [2] was 0.63 (inactive).

In the case of `Cc1onc(-c2ccccc2)c1C(=O)NC1C(=O)N2C1SC(C)(C)C2C(=O)O` (stereo not given), the z-score [2] is reported as 0.33 (inactive) and 0.12 (inactive).

In the case of `CCC(C)n1ncn(-c2ccc(N3CCN(c4ccc(OCC5COC(Cn6cncn6)(c6ccc(Cl)cc6Cl)O5)cc4)CC3)cc2)c1=O` (stereo not given), the z-score [1] is reported as 0.805 (inactive) and the z-score [2] is reported as -1.48 (inactive) and 0.09 (inactive).

For `C=CCc1ccc(O)c(-c2ccc(O)c(CC=C)c2)c1`, the z-score [1] was -0.759 (inactive), the outcome [13] was “inactive” and the AC50 [4] was 23500 nM (active). The z-score [2] was -1.87 (inactive).

In the case of `CCCCc1nc(Cl)c(CO)n1Cc1ccc(-c2ccccc2-c2nnn[nH]2)cc1`, the z-score [1] is reported as -0.132 (inactive) and the z-score [2] is reported as 0.965 (inactive) and 0.025 (inactive).

For `CNC(=O)Oc1ccc2c(c1)[C@]1(C)CCN(C)C1N2C` (stereo not given in full), the z-score [1] was -0.245 (inactive) and the z-score [2] was -1.49 (inactive).

In the case of `COc1cc(C)c(/C=C/C(C)=C/C=C/C(C)=C/C(=O)O)c(C)c1C`, the outcome [3] is reported as “inactive”, the AC50 [9] is reported as 11800 nM (active) and the outcome [6] is reported as “inactive”. The outcome [7] was “inactive” and the z-score [2] was -0.775 (inactive).

For `CC(=O)OCC(=O)C12OC3(CCCC3)OC1CC1C3CCC4=CC(=O)C=CC4(C)C3(F)C(O)CC12C` (stereo not given), the z-score [2] was -1.46 (inactive).

With `CC(N)(Cc1ccc(O)c(O)c1)C(=O)O` (stereo not given) the period change [14] was -0.1 h (inactive), the inhibition [15] was 0% (inactive) and the fluorescence ratio (interference) [16] was 1 (inactive). For the same compound, the outcome [17] was “inactive” and the z-score [2] was -1.27 (inactive) and -1.07 (inactive).

With `CC1(C)SC2C(NC(=O)C(N)c3ccccc3)C(=O)N2C1C(=O)O` (stereo not given) the z-score [2] was 0.46 (inactive).

With `Cc1nnc(SCC2=C(C(=O)O)N3C(=O)C(NC(=O)Cn4cnnn4)C3SC2)s1` (stereo not given) the z-score [2] was -0.49 (inactive).

For `Nc1nc(Cl)nc2c1ncn2[C@H]1C[C@H](O)[C@@H](CO)O1`, the z-score [1] was -0.302 (inactive), the AC50 [12] was 833 nM (active) and the outcome [13] was “inactive”. For the same compound, the outcome [6] was “inactive”, the outcome [7] was “inactive” and the SSMD [18] was -4.5. The cell count [18] was 6930 and the plate-normalised HSF1 focus index [18] was 0.776 (inactive).

In the case of `CN1CCC[C@H]1c1cccnc1`, the period change [14] is reported as 0.09 h (inactive), the inhibition [15] is reported as 0% (inactive) and the fluorescence ratio (interference) [16] is reported as 1 (inactive). For the same compound, the remaining NAD [10] was 10 nM (inactive) and the z-score [2] was 1.02 (inactive).

For `COC(=O)Nc1nc2ccc(C(=O)c3ccc(F)cc3)cc2[nH]1`, the z-score [1] was 0.511 (inactive), the AC50 [12] was 417 nM (active) and the outcome [13] was “inactive”. The AC50 [9] was 332 nM (active), the outcome [5] was “inactive” and the AC50 [6] was 417 nM (active). The z-score [2] was -1.28 (inactive) and -0.83 (inactive).

With `Nc1ccc2cn[nH]c2c1` the z-score [1] was -0.807 (inactive) and the z-score [2] was 0.52 (inactive).

In the case of `CCC1=C[C@H]2CN(C1)Cc1c([nH]c3ccccc13)[C@@](C(=O)OC)(c1cc3c(cc1OC)N(C)[C@H]1[C@@](O)(C(=O)OC)[C@H](OC(C)=O)[C@]4(CC)C=CCN5CC[C@]31[C@@H]54)C2`, the z-score [1] is reported as 1.48 (inactive).

With `O=c1cnn([C@@H]2O[C@H](CO)[C@@H](O)[C@H]2O)c(=O)[nH]1` the z-score [1] was -0.659 (inactive).

For `CC(COc1ccccc1Cc1ccccc1)N1CCCCC1` (stereo not given), the z-score [1] was -1.06 (inactive) and the z-score [2] was -1.81 (inactive).

For `CC1CC2C3CCC4=CC(=O)C=CC4(C)[C@@]3(Cl)C(O)CC2(C)C1(O)C(=O)CO` (stereo not given in full), the z-score [1] was 0.0119 (inactive) and the z-score [2] was 1.36 (inactive).

For `CCCc1nc(C(C)(C)O)c(C(=O)O)n1Cc1ccc(-c2ccccc2-c2nn[nH]n2)cc1`, the outcome [12] was “inactive”, the outcome [3] was “inactive” and the outcome [4] was “inactive”. The outcome [8] was “inactive”, the outcome [9] was “inactive” and the outcome [5] was “inactive”. For the same compound, the outcome [6] was “inactive”, the outcome [7] was “inactive” and the remaining NAD [10] was 10 nM (inactive). The z-score [2] was 0.54 (inactive) and -0.09 (inactive).

In the case of `O=C(O[C@H]1[C@H](Oc2ccccc2COC(=O)C2(O)C=CCCC2=O)O[C@H](CO)[C@@H](O)[C@@H]1O)c1ccccc1` (stereo not given in full), the z-score [1] is reported as -0.65 (inactive).

With `C[C@]12CC3CC(N)(C1)C[C@@](C)(C3)C2` the z-score [2] was -0.375 (inactive) and -0.275 (inactive).

In the case of `CCC(=C(c1ccccc1)c1ccc(OCCN(C)C)cc1)c1ccccc1`, the z-score [2] is reported as -0.495 (inactive).

With `COc1cc(/C=C/c2ccc(O)cc2)cc(OC)c1` the z-score [1] was -1.34 (inactive).

In the case of `O=c1[nH]c2ccccc2c2ccccc12`, the period change [14] is reported as 0.13 h (inactive), the inhibition [15] is reported as -3% (inactive) and the fluorescence ratio (interference) [16] is reported as 1 (inactive). The outcome [17] was “inactive” and the z-score [2] was 0.885 (inactive).

In the case of `CN1C2CCC1CC(OC(c1ccccc1)c1ccccc1)C2` (stereo not given), the period change [14] is reported as 0.035 h (inactive), the inhibition [15] is reported as -5% (inactive) and the fluorescence ratio (interference) [16] is reported as 1 (inactive). The outcome [17] was “inactive” and the z-score [2] was -0.84 (inactive) and -0.76 (inactive).
